Hits are enriched below; roughly 6.6% of the tested compounds scored in any of these assays.
MCF10A rerep: A quantitative high throughput screen for small molecules that induce DNA re-replication in MCF 10a normal breast cells | AID 624296, 2012 | 2.9% of 350,000 active | Potency, µM (top dose mostly 46.1 µM), for inactives: at the top dose activity, positive = re-replication, most hits filed as activators | MCF 10A DNA re-replication, Hoechst nuclear intensity, 48 h; also: % of control where 0% means no effect; nearly all actives have a fitted effect of over 50% in size
RGS4 inh: Inhibitors of Regulator of G Protein Signaling (RGS) 4: qHTS. Transcreener GDP fluorescence polarization, RGS4-accelerated GTP hydrolysis. Regulator of G-protein signaling 4 (Homo sapiens), P49798. Potency, µM (titrated, usually from 114 µM), for inactives: at the highest dose activity change, negative = inhibition, hits mostly inhibitors. 0.039% of 390,000 active. AID 504845, 2011; also: % is scaled to controls: 0 for no effect and ±100 for the full control effect; nearly all actives have a fitted effect of over 75% in size
Target sequence (P49798 whole entry, looked up): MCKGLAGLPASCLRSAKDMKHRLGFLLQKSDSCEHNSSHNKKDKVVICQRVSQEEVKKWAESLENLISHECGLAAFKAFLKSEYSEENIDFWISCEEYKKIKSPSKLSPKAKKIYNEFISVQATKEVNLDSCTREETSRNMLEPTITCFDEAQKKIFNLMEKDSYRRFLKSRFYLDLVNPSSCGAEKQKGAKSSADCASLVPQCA
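MLSMR compounds (23 nl, pin-transferred) preincubated 10 min at room temperature with a 500nM (2x) first reagent, then RGS4 at 900nM (2x) plus Transcreener GDP mix added; fluorescence polarization (620/688 nm) read before and after 90 min at 30 °C.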
PTAP TSG101 blk: qHTS Assay for Iinhibitors of HIV-1 Budding by Blocking the Interaction of PTAP/TSG101; Fluorescence polarization, FITC-PTAP peptide / Tsg101 binding; Potency, µM (doses to about 115 µM), without a hit: top-dose activity change, negative = inhibition, usual class: inhibitors; Tumor susceptibility gene 101 protein (Homo sapiens), Q99816; 340,000 tested, under 10 active; active = well fitted inhibition curve with a large enough effect in the main read-out, with a control signal flat, not every such curve was filed as active; inconclusive = small, poorly fitted or top-dose-only effect, or effect the other way, or a change in a side signal; inactive = no such curve, though single readings can be large or run the other way; also: % of control where 0% means no effect
Target sequence (Q99816 whole entry, looked up): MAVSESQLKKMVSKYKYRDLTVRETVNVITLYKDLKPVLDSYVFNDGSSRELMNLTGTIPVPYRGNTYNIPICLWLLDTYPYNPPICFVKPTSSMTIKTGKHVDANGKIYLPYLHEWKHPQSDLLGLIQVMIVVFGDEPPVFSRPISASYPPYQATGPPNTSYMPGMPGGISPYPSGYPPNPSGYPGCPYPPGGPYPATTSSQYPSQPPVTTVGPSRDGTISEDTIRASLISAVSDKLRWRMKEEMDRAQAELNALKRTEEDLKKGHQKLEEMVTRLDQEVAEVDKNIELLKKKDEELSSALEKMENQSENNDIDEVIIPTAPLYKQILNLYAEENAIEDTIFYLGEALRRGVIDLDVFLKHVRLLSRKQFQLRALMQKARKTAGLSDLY
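Fluorescence anisotropy tracks displacement of a FITC-tagged PTAP peptide (50 nM) from the Tsg101 binding domain (10 uM), following a 20 min room-temperature incubation at pH 7.5.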
SW480 rereplic: A quantitative high throughput screen for small molecules that induce DNA re-replication in SW480 colon adenocarcinoma cells. SW480 DNA re-replication, Hoechst DNA content imaging, 48 h. 1.8% of 340,000 active. Potency, µM (highest dose often 46.1 µM), for the others: top-dose re-replication activation, usual class: activators; also: % of control where 0% means no effect; nearly all actives have a fitted effect of over 55% in size
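Hoechst fluorescence of nuclei (405 nm excitation, 500-530 nm emission) measured by plate-scanning imager after 48 hr compound exposure at 37 C; re-replication scored as increased number of nuclei with elevated intensity.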
KB-3-1 cytotox: qHTS assay for MDR1-selective chemotherapeutics: Primary screen using the parental adenocarcinoma cell KB-3-1; 1.4% of 400,000 active; KB-3-1 viability, CellTiter-Glo ATP luminescence, 72 h; Potency, µM (doses to about 46.1 µM), usual class: cytotoxic; also: % is scaled to controls: 0 for no effect and ±100 for the full control effect; nearly all actives have a fitted effect of over 60% in size
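KB-3-1 parental drug-naive adenocarcinoma cells in DMEM/10% FBS, incubated 72 h at 37 C with pin-transferred compounds across a concentration series. Viability by CellTiter-Glo luminescence; concentration-response curves fitted after normalization.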
KB-V1 MDR tox: qHTS assay for MDR1-selective chemotherapeutics: Primary screen using the drug-selected MDR subline cells KB-V1; KB-V1 MDR cells viability, CellTiter-Glo, 72 h; Potency, µM (titrated, usually from 46.1 µM), actives largely listed as cytotoxic; 3.4% of 400,000 active; also: % is scaled to controls: 0 for no effect and ±100 for the full control effect; nearly all actives have a fitted effect of over 60% in size
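KB-V1 cells (P-gp-expressing MDR subline of KB-3-1) in phenol-red-free DMEM with 10% FBS were exposed to library compounds over a concentration series for 72 h at 37 degrees C. Viability read by CellTiter-Glo luminescence; concentration-effect curves fitted after normalization.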
Active calls of the source: *; i = inactive; ? = inconclusive; / = not tested or not shown; ! = not confirmed by another sample; [ ] = remark or other dose. Unless noted, calls follow the shape of the dose curve; as a rule, active = well fitted curve in the direction sought with a large enough effect; inconclusive = small, poorly fitted or top-dose-only effect, or another doubt; inactive = no such curve, though single readings can be large; an effect the other way counts as inactive or inconclusive. Potency is read from the fitted curve at half-maximal effect.

SMILES	MCF10A rerep	RGS4 inh	PTAP TSG101 blk	SW480 rereplic	KB-3-1 cytotox	KB-V1 MDR tox
CCC(=O)N1CCc2cc(S(=O)(=O)NC(CC(C)C)C(=O)Nc3cc(C)ccc3OC)ccc21 (stereo not given)	/	-26%	/	/	i	i
O=C(NCC1CCCO1)c1cnn2c(C(F)F)cc(C3CC3)nc12 (stereo not given)	3%	-4%	-4%	-2%	i	6.5µM*
O=c1c2ccccc2oc2ccc(-c3ccoc3)cc12	/	/	/	/	i	?
COc1ccc(/C=N/Nc2nccnc2Cl)c(OC)c1	3%	-2%	0%	5%	i	i
CCOC(=O)C1=C(C)C(c2ccccc2OC)NC(=S)N1 (stereo not given)	3%	-51%	-8%	0%	i	23µM*
COc1ccc2nc(SCC(=O)NC3CCCC3)c(C)cc2c1	8.2µM*	-23%	-1%	?	7.3µM*	?
Cc1nc(-c2ccccn2)sc1C(=O)Nc1ccc(F)cc1F	-2%	10%	-8%	-10%	i	10µM*
Cc1ccsc1/C=C(\C(=O)c1ccc(OC(C)C)cc1)c1nc2ccccc2o1	18%	8%	-6%	8.2µM*	i	?
CC(C)(C)C(=O)NC(=S)NNC(=O)c1sc2ccccc2c1Cl	12µM*	-51%	2%	?	9.2µM*	10µM*
C=CCOc1ccc2ccccc2c1CNCCCN1CCOCC1	26%	19%	-2%	3%	i	16µM*
Nc1ccccc1SC(CC(=O)c1ccccc1)c1ccc([N+](=O)[O-])cc1 (stereo not given)	/	/	/	/	21µM*	i
COc1ccc(CC(=O)NCCc2csc(-c3ccc(Cl)cc3)n2)cc1	/	1%	/	/	i	0.92µM*
O=C(NCCc1ccc(F)cc1)C(=O)NCC(c1cccs1)S(=O)(=O)c1ccc(F)cc1 (stereo not given)	/	-11%	/	/	i	i
Cc1ccc(C(=O)NCCN(C)C)c(C)c1	0%	-2%	-1%	-4%[9.22 µM]	i	i
O=Cc1ccc(/C=C2\C=Cc3ccccc32)cc1	/	/	/	/	?	i
COc1ccc(C)cc1NC(=O)c1cc(C2CC2)nc2c1c(C)nn2C1CCS(=O)(=O)C1 (stereo not given)	-5%	-19%	0%	-2%	i	4.6µM*
COC1=C(Br)C(=O)c2nc(C)ccc2C1=O	/	/	/	/	i	i
CN(C)CCN=Cc1c(O)n(-c2ccc(S(=O)(=O)N3CCOCC3)cc2)c(=O)c2ccccc12	-28%	20%	-9%	18µM*	i	i
COc1ccc(NC(=O)/C=C/c2ccccc2)cn1	-2%	6%	-2%	-1%	i	i
COc1ccc(-c2onc3ccc(C(=O)/C=C/N(C)C)cc23)cc1	18µM*	-26%[56.9 µM]	?	16µM*	?	?
Cc1ccc(NC(=O)CCNC(=O)c2ccccc2Cl)cc1S(=O)(=O)N(C)C	0%	-12%	0%	-3%	i	i
CC(C)=C[C@H]1C[C@H](C)[C@H]2CC[C@H](C)c3c(O[C@@H]4OC[C@@H](O)[C@H](O)C4O)c(O)c(C)c1c32 (stereo not given in full)	21µM*	-8%	-6%	-92%[9.22 µM]	i	i
COc1ccc(OC)c2c(/C=C/c3c(C)[nH]c4ccccc34)ccnc12	/	/	/	/	?	21µM*
CCN1CCN(c2nc(-c3ccccc3)c3ccccc3n2)CC1	15µM*	-11%	1%	21µM*	i	i
CCCC1=Nc2cc(C(=O)NCCOC)ccc2Sc2ccccc21	/	26%	/	/	/	/
SMILES	MCF10A rerep	RGS4 inh	PTAP TSG101 blk	SW480 rereplic	KB-3-1 cytotox	KB-V1 MDR tox
Cn1c(CS(=O)Cc2c(Cl)cccc2Cl)nnc1SCc1c(Cl)cccc1Cl (stereo not given)	22%	31%	5%	6%	i	5.8µM*
CC(Oc1cccc(Cl)c1)C(=O)Nc1cc(Cl)ccc1N1CCOCC1 (stereo not given)	?	-15%	-4%	9.2µM*	i	?
COCCNC(=O)c1c(N)n(-c2cccc(C)c2)c2nc3ccccc3nc12	18µM*	-10%	-2%	13µM*	i	i
Clc1cccc(Cl)c1CSc1nnc(CN2CCOCC2)n1-c1ccccc1	?	0%	-2%	-13%	i	i
Cc1cccc(NC(=O)CC2C(=O)NCCN2C(=S)Nc2ccccc2)c1 (stereo not given)	16µM*	-6%	0%	-1%	i	i
CCn1c(SCC(=O)N2CCC(C)CC2)nnc1-c1ccco1	-14%	12%	1%	-5%	i	i
CCC(=O)c1ccc(OCCn2cnc3ccccc32)cc1	-4%	-37%	0%	-2%	i	21µM*
COc1cc(C(=O)N2CCN(c3cccc(C)c3C)CC2)cc(OC)c1OC	10µM*	-2%	0%	0.73µM*	0.82µM*	2.6µM*
O=C1C2CC=CCC2C(=O)N1c1n[nH]c(Cc2ccccc2)n1 (stereo not given)	7.3µM*	-29%	-11%	2%	i	i
O=C(NCc1ccc(F)cc1)c1ccc(S(=O)(=O)N2CCCC2)cc1	/	/	/	/	i	?
COc1ccc(NC(=O)C#Cc2ccccc2)cc1	?	-24%	0%	?	21µM*	i
CC(C)(C)c1nnc(NC(=O)C2CCN(C(=O)c3ccccc3)CC2)s1	/	-22%	/	/	i	i
Cc1cc(C)cc(OCC(=O)Nc2cccc(-c3nc4ccccc4[nH]3)c2)c1	/	?	/	/	i	i
Cc1ccc(C(=O)N/C(=C\c2ccc(-c3cccc([N+](=O)[O-])c3)o2)C(=O)NCCCN(C)C)cc1	1%	-4%	-2%	0%	?	i
Cc1ccccc1OCCCn1c(-c2ccc(Cl)cc2)nc2ccccc2c1=O	/	24%	/	/	i	i
COc1cc2ccc(=O)oc2cc1OCC(O)C(C)(C)O (stereo not given)	3%	15%	0%	-1%	i	i
O=C(/C=C/c1ccc(O)cc1)c1ccc(NC2=C(N3CCCCC3)C(=O)c3ccccc3C2=O)cc1	6.5µM*	?	0%	?	2.1µM*	?
CC1CCN(CC(=O)N2CCN(c3ccccc3)CC2)CC1	-10%	4%	0%	1%	i	i
COc1ccc(-c2noc(CSc3nc(N)cc(=O)[nH]3)n2)cc1	?	-13%[11.4 µM]	-4%	-5%	21µM*!	?

Screening data as filed in PubChem.
